uPA surface inh – qHTS for Inhibitors of Cell Surface uPA Generation; AID 540303, 2011; cell surface uPA generation assay, qHTS; Potency, µM (series often up to 38.3 µM), for the others: top-dose activity change, negative = inhibition, most hits filed as inhibitors; 0.31% of 330,000 active; active means well fitted inhibition curve with a large enough effect; inconclusive means small, poorly fitted or top-dose-only effect; inactive means no such curve, though single readings can be large or run the other way; tested in mouse RAW 264.7 cells; further: on the % scale 0 is the no-effect control and ±100 the full control effect; nearly all actives have a fitted effect of over 55% in size
Gal4-VP16 FLuc – VP16 counterscreen qHTS for inhibitors of ROR gamma transcriptional activity; AID 2546, 2010; Drosophila S2 Gal4-VP16 UAS-luciferase, luminescence, 20 h; 3.5% of 310,000 active; Potency, µM (series often up to 53.6 µM), for the others: at the highest dose activity, negative = inhibition, actives largely listed as inhibitors;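 further: Gal4-VP16 expression switched on by copper sulfate through the metallothionein promoter; on the % scale 0 is the no-effect control and ±100 the full control effect; nearly all actives have a fitted effect of over 50% in size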
Mito fusion act – qHTS Assay for Small Molecule Inhibitors of Mitochondrial Division or Activators of Mitochondrial Fusion. AID 485298, 2010. S. cerevisiae fusion-defective mutant growth rescue, CellTiterGlo 48 h. 0.23% of 320,000 active. Potency, µM (doses to about 46.1 µM), for the others: at the highest dose growth rescue (activation), usual class: activators; further: % of control where 0% means no effect; nearly all actives have a fitted effect of over 45% in size
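Compounds are tested for their ability to restore growth of mitochondrial fusion-defective yeast strains at non-permissive 37C in YPEG medium over 48 hours. Viability is quantified by luciferase luminescence.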
BCR signal inh – qHTS Assay to Find Inhibitors of Chronic Active B-Cell Receptor Signaling; ABC-DLBCL IkBa-CBG/CBR reporter, luminescence ratio, 4 h; Potency, µM (series often up to 46.1 µM), for the others: top-dose activity change, negative = inhibition, usual class: inhibitors; 0.05% of 340,000 active; AID 493014, 2011; active means well fitted inhibition curve with a large enough effect in the signal ratio, with a control signal flat, not every such curve was filed as active; inconclusive means small, poorly fitted or top-dose-only effect, or effect the other way, or a change in a side signal; the % refers to the signal ratio;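 further: plate controls were basal doxycycline-induced cells for no effect and cells given 10 µM MG132 for full effect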
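Compounds up to 46 uM were incubated four hours with TMD8 cells whose green CBG68 luciferase is fused to IkappaBalpha; red CBR luminescence normalised the signal, and concentration-effect curves were fitted to fusion, red and ratio data.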
RORg inh – qHTS for inhibitors of ROR gamma transcriptional activity. Nuclear receptor ROR-gamma (Mus musculus), P51450. Drosophila S2 Gal4-RORgamma UAS-luciferase reporter, 20 h. Potency, µM (series often up to 53.6 µM), for inactives: top-dose activity change, negative = inhibition, hits mostly inhibitors. 5.4% of 310,000 active. AID 2551, 2010; further: on the % scale 0 is the no-effect control and ±100 the full control effect; nearly all actives have a fitted effect of over 60% in size
Target sequence (P51450 whole entry, looked up, the tested form may be a part): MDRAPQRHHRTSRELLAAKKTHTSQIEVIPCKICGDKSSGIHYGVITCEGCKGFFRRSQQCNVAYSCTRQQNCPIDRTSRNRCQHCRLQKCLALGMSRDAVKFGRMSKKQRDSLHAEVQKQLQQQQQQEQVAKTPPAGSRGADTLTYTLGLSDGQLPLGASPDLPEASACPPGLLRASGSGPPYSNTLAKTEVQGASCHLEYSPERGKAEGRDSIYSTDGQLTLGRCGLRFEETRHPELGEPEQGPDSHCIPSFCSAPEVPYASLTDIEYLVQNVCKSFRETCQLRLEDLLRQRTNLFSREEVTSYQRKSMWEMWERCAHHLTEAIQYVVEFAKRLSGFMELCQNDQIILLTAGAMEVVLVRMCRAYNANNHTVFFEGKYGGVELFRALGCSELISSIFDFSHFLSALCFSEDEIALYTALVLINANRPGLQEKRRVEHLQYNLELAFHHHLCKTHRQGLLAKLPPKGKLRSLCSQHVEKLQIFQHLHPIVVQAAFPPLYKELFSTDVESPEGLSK
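Read-out: Photinus luciferase luminescence; inhibitors lower reporter signal. Insect Schneider cells with Gal4-ROR gamma fusion under metallothionein promoter, UAS reporter; 700 uM final copper sulfate induction, 20 hr, ambient temperature.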
a7 integrin act – qHTS for Activators of Integrin-Mediated Alleviation for Muscular Dystrophy. Potency, µM (top dose mostly 38.3 µM), without a hit: at the top dose activation, most hits filed as activators. alpha7betagal myoblasts, beta-gal FDG fluorescence, 48 h. AID 624291, 2012. 0.064% of 350,000 active;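 further: 100% = response of the positive control SU9516; nearly all actives have a fitted effect of over 60% in size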
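alpha7betagal+/- myoblasts (passage 13, 250/well) treated 48 h at 37C with compounds at 1:260 dilution of DMSO stock. Lysed, then beta-galactosidase activity read as FDG fluorescence (ex 480/em 540) after 30 min, with pre-read for autofluorescence.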
The depositor's hits bear a star; ? = inconclusive; . = not tested or not shown; [ ] = dose if it differs, or a comment. Rows were chosen to be rich in hits. Some 5.5% of all compounds tested hit in one or more screens of this group. Unless noted, the call rests on the fitted dose curve; in most records, active means well fitted curve in the direction sought with a large enough effect; inconclusive means small, poorly fitted or top-dose-only effect, or another doubt; inactive means no such curve, though single readings can be large; an effect the other way counts as inactive or inconclusive. Potency means the concentration at half of the fitted maximal effect.

SMILES	uPA surface inh	Gal4-VP16 FLuc	Mito fusion act	BCR signal inh	RORg inh	a7 integrin act
O=C(CCc1ccccc1)Nc1nnc(-c2cccs2)o1	8.2%	10µM*	-1.5%	?	6.31µM*	-10.5%
O=C(NC(=S)Nc1ccc(N2CCOCC2)c(Cl)c1)c1cccs1	3.8%	14.1µM*	21.3%	-6.4%	?	2.4%
O=C(c1csnn1)N1CCC[C@@]2(CCN(C(c3ccccc3)c3ccccc3)C2)C1	.	28.8%	.	.	0.0%	.
COc1ccc(C(=O)Nc2nc3c(s2)Cc2cc(OC)ccc2-3)cc1	12.6%	35.5µM*	1.7%	18.5%	?	-6.7%
CC1=CC2=NC(=O)/C(=C\c3cccn3CCOc3cccc(C)c3)C(=N)N2O1	2.2%	?	?	-0.9%	15.8µM*	0.3%
Cc1cccc(C2c3[nH]c4ccccc4c3CCN2C(=O)c2cc(CC(C)C)[nH]c(=O)n2)n1 (stereo unspecified)	-3.1%	?	-2.4%	-1.7%	12.6µM*	3.1%
Cc1ccc(-c2csc3ncnc(SCC(N)=O)c23)cc1	-7.5%	-20.7%[10 µM]	-6.4%	?	1.58µM*	-14.2%
Cc1ccc(CNC(=O)c2ccc(NC(=O)N3CCSc4ncccc43)cc2)cc1	.	.	.	-2.9%	.	.
S=C1NCN(CCc2ccccc2)CN1Cc1ccccc1	-20.6%	3.0%	6.1%	-0.2%	5.4%	?
CCC(=O)NC(=S)N1CCN(c2ccc([N+](=O)[O-])cc2Cl)CC1	.	15.8µM*	-9.3%	?	3.98µM*	19.2%
c1ccc2sc(-c3ccncc3)nc2c1	-5.7%	21.1%	-8.7%	?	-22.5%	2.2%
COc1ccc(-c2cc(C(F)(F)F)nc(S(=O)(=O)CCCC(=O)Nc3cccnc3Cl)n2)cc1OC	-10.6%	?	-6.4%	?	1.58µM*	-70.7%
CCCCOc1ccc(-c2cc(C(F)(F)F)c(C#N)c(SCC(=O)O)n2)cc1	1.3%	-3.5%	29.1%	-0.4%	14.4%	-15.0%
COc1ccccc1NC(=S)NCCc1ccc(Cl)cc1	-2.7%	7.08µM*	-1.2%	1.1%	1.78µM*	21.0%
O=C(/C=C/c1ccc(O)c(O)c1)OC1C[C@](O)(C(=O)O)C[C@@H](O)[C@H]1O (stereo partly specified)	.	5.9%	.	.	21.7%	.
COc1ccc2c(c1)sc1nc(-c3ccccc3)cn12	-8.0%	2µM*	11.8%	?	1.58µM*	-28.5%
COc1ccc(NC(=O)c2c(Nc3ccccc3)sc(C(=O)c3ccc(F)cc3)c2N)cc1	-7.7%	12.6µM*	0.9%	?	-120.3%	-18.4%
O=C(c1ccc(NC(=S)NCc2ccco2)cc1)N1CCOCC1	?	5.2%	-5.3%	-3.4%	8.5%	24.0%
CN(C)CCCNS(=O)(=O)c1ccc(NC2CCCCCC2)c([N+](=O)[O-])c1	-12.3%	20µM*	-23.6%	-10.8%	-13.2%	-58.7%
O=c1c2ccccc2[nH]c(=S)n1CCN1CCc2ccccc2C1	-0.5%	?	0.3%	?	11.2µM*	17.3%
COCCCNC(=S)NC1CCCCC1	-1.2%	?	-8.5%	-3.3%	11.2µM*	14.3%
CCOc1cccc(/C=C/c2cc(C(=O)O)c3ccccc3n2)c1OC	?	?	4.2%	?	4.47µM*	-29.6%
C[C@H](NC(=O)c1nc[nH]c1C(=O)NCc1ccc(CNC(=O)OC(C)(C)C)cc1)C(=O)OC(C)(C)C	5.2%	-11.1%	-3.9%	?	?	-13.8%
CC(=O)Nc1ccc(C)c(NC(=S)Nc2ccc(F)cc2)c1	-12.3%	7.2%	0.8%	?	-18.6%	-14.4%
c1c2c(cc3sc(N4CCOCC4)nc13)OCCO2	-10.3%	4.47µM*	-8.2%	?	3.55µM*	-11.5%
SMILES	uPA surface inh	Gal4-VP16 FLuc	Mito fusion act	BCR signal inh	RORg inh	a7 integrin act
CCN(CC(=O)N1CCOCC1)S(=O)(=O)c1ccccc1	-5.4%	6.6%	-1.0%	-9.2%	?	?
COc1ccc(CCn2c(-c3ccc(Cl)cc3)n[nH]c2=S)cc1OC	-0.6%	?	9.3%	-0.3%	1.58µM*	?
CC(C)(C)OC(=O)NCCCCCNC(=O)c1[nH]cnc1C(=O)N[C@@H](Cc1ccccc1)C(=O)OCc1ccccc1	-11.0%	?	-1.2%	?	?	-47.4%
Cc1cccc(OCc2n[nH]c(=S)o2)c1C	-9.1%	25.0%	2.5%	-0.4%	?	10.9%
O=C(NCC(c1ccco1)N1CCc2ccccc21)c1ccccc1F (stereo unspecified)	-2.4%	.	21.3%	7.6%	.	8.9%
O=C(N/N=C/c1ccccc1OC(=O)c1ccc2c(c1)OCO2)c1ccccc1	0.7%	?	-0.1%	?	11.2µM*	-17.1%
CC1Cc2cc(S(=O)(=O)NCc3ccc(F)cc3)ccc2N1C(=O)C1CCC1 (stereo unspecified)	.	.	.	-4.4%	.	.
COc1ccc(Br)cc1CN(C)C(=O)CNC(=O)c1ccc2ccccc2c1	-4.5%	-2.7%	-9.1%	-11.0%	11.0%	-1.4%
COc1c(N2C[C@@H]3CCCN[C@H]3C2)c(F)cc2c(=O)c(C(=O)O)cn(C3CC3)c12	.	-1.2%	.	.	21.1%	.
Cc1ccc(NC(=O)NCC2CCN(Cc3cccc(Cl)c3)CC2)cc1Cl	0.7%	-23.9%	-4.3%	0.0%	20µM*	-71.0%
CCCCC(=O)NC(c1ccc(Cl)cc1Cl)c1ccc2cccnc2c1O (stereo unspecified)	-12.6%	3.16µM*	1.6%	?	3.16µM*	-21.4%
CCN(C(=O)c1cn(C)c(=O)c2ccccc12)c1ccccc1F	-2.7%	29.8%	11.7%	2.5%	-5.6%	45.8%
CC(Oc1ccccc1)C(=O)N/N=C/c1ccccn1 (stereo unspecified)	8.9%	-11.6%	-1.3%	0.9%	-30.9%	21.6%
Cc1cccc(S(=O)(=O)N2CCN(Cc3ccc4c(c3)OCO4)CC2)c1	2.4%	1.8%	-9.3%	0.6%	11.2%	-15.8%
Cc1c(Cl)cccc1NC(=S)/C(=C(\[O-])c1ccc(Cl)s1)[n+]1ccccc1	1.9%	5.62µM*	29.0%	-6.9%	?	29.0%
CCOC(=O)c1nc(N/N=C/c2ccccc2)sc1Br	4.0%	?	4.7%	?	17.8µM*	-22.9%
Nc1ccc(N=Nc2ccccc2)c(N)c1	.	3.5%	.	.	-2.1%	.
CCOc1ccc2nc(N=NC3=C(O)CC(C)(C)CC3=O)sc2c1	9.2%	3.2%	-3.5%	28.1%	2.24µM*	-25.3%
